# In PubChem BioAssay AID758 (NMMLSC, 2007):
# About 110 (0.058%) of roughly 190,000 compounds were called active. Inconclusive results (about 2%) are left out. What follows is part of a selection rich in actives, with near analogues and random picks from the rest. Unmarked numbers belong to inactive results.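 How the source made its calls: active means fluorescent GTP binding to Rab7 beads changed by at least 20 points from the 100% baseline, either direction, mostly lower; inconclusive means compound itself probably fluorescent, or too few beads counted; inactive means the rest.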
# System: Rab7 GTPase wild type (dog), Bodipy-FL-GTP binding
# Experiment: wildtype dog Rab7 nucleotide binding alteration – biochemical, multiplex bead flow cytometry, primary screen (AID 758);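 further: median green fluorescence of bound Bodipy-FL-GTP per Rab7 bead population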
# Conditions: GST-Rab7 beads, fluorescent GTP binding, at 10 µM, actives lie on both sides, untreated = 100%, excess cold GTP = 0%
row,SMILES,GTP binding activity (percent of control)
1,C/C(CCc1ccccc1)=N\NC(=O)c1ccc(CN2CCOCC2)cc1,103%
2,O=C(C1CCN(C2CCN(Cc3ccc4cc(F)ccc4n3)CC2)CC1)N1CCCC1,98%
3,CN(CCc1cnn(C)c1)Cc1cn(C)nc1-c1ccccc1F,100%
4,O=C(CO/N=C/c1ccccc1OC(F)F)NC1CCCC1,103%
5,O=C(Nc1ccc(Br)cn1)c1ccc([N+](=O)[O-])cc1Cl,98%
6,CCCCn1c(N)c(N2CCOCC2)c(=O)n(CC(=O)NCCc2ccccc2)c1=O,105%
7,COc1cccc(CN(C)CC(=O)Nc2ccccc2C(=O)Nc2ccccc2)c1,105%
8,COc1ccc2c(c1)CCC/C2=N\OC(=O)c1ccccc1F,105%
9,CCN(CC)S(=O)(=O)c1ccc(N(C)CCc2ccc(OC)c(OC)c2)nc1,96%
10,CC1=CC=CN2C1=NC(=O)CC2(C)C(=O)N(CC(=O)NC1CCCC1)c1ccccc1C (stereo unspecified),104%
11,CC(OC(=O)CCc1nc(=O)c2ccccc2n1C)C(=O)NCc1ccc2c(c1)OCO2 (stereo unspecified),97%
12,O=C(c1snnc1-c1ccccc1)N1CCOCC1,100%
13,CC1(C)C2CC=C(/C=N/NC(=O)C3CC3)C1C2 (stereo unspecified),105%
14,C/C(CC(=O)N1CCN(C=O)CC1)=N\NC(=O)c1ccc(Br)cc1,102%
15,Cc1cccc(/C(N)=N/OC(=O)c2ccccc2Cl)c1,95%
16,NC(=O)c1ccc(CN2CCC(Cc3ccccc3)CC2)cc1,110%
17,C/C(CC(=O)Nc1cccc(C(F)(F)F)c1)=N\NC(=O)C(=O)NCC(C)C,96%
18,CCN(CC)CCNS(=O)(=O)c1ccc(/C=C/C(=O)O)cc1,98%
19,O=[N+]([O-])c1cc(S(=O)(=O)CCCN2CCOCC2)ccc1F,95%
20,Cc1c(C(=O)O)nnn1-c1nonc1N,97%
21,NNC(=O)C1CC(O)CN1S(=O)(=O)c1ccc(Cl)cc1 (stereo unspecified),96%
22,COc1ccc(C(=O)NNc2cc(C)nc(NNC(=O)c3ccc(OC)cc3)n2)cc1,102%

row,SMILES,GTP binding activity (percent of control)
1,Cc1cc([N+](=O)[O-])ccc1NC(=O)c1ccc(NC(=O)C(C)C)cc1,98%
2,CCc1nc2ccccc2c(C(=O)OC2CCCCC2=O)c1C (stereo unspecified),99%
3,Cc1nnc(SCC(=O)NNC(=O)c2ccc(Cl)cc2)n1CC1CCCO1 (stereo unspecified),100%
4,NS(=O)(=O)c1ccc(NC(=S)Nc2ccc(Br)c(Cl)c2)cc1,103%
5,CN(CC(=O)Nc1ccccc1F)CC(=O)Nc1ccccc1Br,105%
6,S=C(Nc1ccc2c(c1)OCO2)N1CCCC1,104%
7,CC1CCN(S(=O)(=O)c2ccc(S(=O)(=O)NCc3cccnc3)cc2)CC1,98%
8,Cc1cccc(C(=O)OCC(=O)NCC(C)C)c1O,96%
9,COc1ccccc1N1CCN(c2ccc([N+](=O)[O-])nc2)CC1,104%
10,CC(=O)c1cc(C#N)c(SCC(=O)Nc2nccs2)nc1C,96%
11,Cn1cnnc1SCC(=O)Nc1ccc(N2CCOCC2)cc1,98%
12,Cc1ccc(NC(=O)CNCc2ccccn2)cc1S(=O)(=O)N(C)C,101%
13,CCCCCC1CCC(c2nnc(SCC(C)=O)o2)CC1 (stereo unspecified),104%
14,C=CCN(Cc1nc(-c2cc(OC)c3c(c2)OCO3)oc1C)C1CCS(=O)(=O)C1 (stereo unspecified),92%
15,O=C(O)CCCCOn1ccnc1,97%
16,COc1ccc(-c2[nH]ncc2CN(C)Cc2cccnc2)c(F)c1,96%
17,CCCNS(=O)(=O)c1ccc(CCC(=O)N2CCCC2)cc1,104%
18,COc1cc(OC)cc(-c2nc(=S)n3ccsc3n2)c1,99%
19,Cc1cccc(N2CCN(c3ccc(C(N)=O)cc3[N+](=O)[O-])CC2)c1C,95%
20,CCN(CC(=O)Nc1ccc(Cl)c(S(=O)(=O)N(C)C)c1)Cc1nc2ccccc2c(=O)[nH]1,105%
21,Cc1ccc(C2CCN(C(=S)Nc3cccc(Cl)c3)C2)cc1 (stereo unspecified),101%
22,OCCNCc1cccc(OCc2ccccc2Cl)c1,97%

row,SMILES,GTP binding activity (percent of control)
1,C=CCN(CC=C)S(=O)(=O)c1ccc(C(=O)Nc2sc3c(c2C(N)=O)CCCCC3)cc1,103%
2,CSc1ccc(CN2C(=O)NC3(CCCCCC3)C2=O)cc1,97%
3,O=[N+]([O-])/C(N=Nc1ccccc1)=N\Nc1ccccc1,101%
4,CC1COc2ccccc2N1S(=O)(=O)c1ccccc1 (stereo unspecified),95%
5,CCN(CC)S(=O)(=O)c1ccc(OC(C)C)c(N)c1,107%
6,Cc1ccc(CSc2nc3[nH]ncc3c(=O)[nH]2)cc1,93%
7,CSc1ncccc1C(=O)NC1CCCCCC1,100%
8,CCCCC(CC)CNC(=O)C(=O)C1C(=O)Nc2ccccc21 (stereo unspecified),103%
9,Fc1cccc(CSc2nnc3ccc(-c4ccncc4)nn23)c1,94%
10,CC(Nc1nc(N2CCN(CCO)CC2)nc2ccccc12)c1ccccc1 (stereo unspecified),98%
11,CCOC(=O)c1ccc(N2C(=O)CC(N3CCN(C(=O)c4ccccc4)CC3)C2=O)cc1 (stereo unspecified),97%
12,NS(=O)(=O)c1cccc(NC(=O)COC(=O)/C=C/c2ccco2)c1,94%
13,CCSC1=NCCN1S(=O)(=O)c1ccc(F)cc1,105%
14,CCOC(=O)CCCNC(=O)COC(=O)/C=C/c1ccc2c(c1)OCO2,90%
15,COc1ccc(/C=N/S(=O)(=O)c2ccccc2)cc1OC,97%
16,CC(=O)NC(=S)NNC(=O)c1ccc(Br)cc1,108%
17,COc1cc2[nH]c(=O)n(Cc3ccc(C(=O)NC4CCN(Cc5ccccc5)CC4)cc3)c(=O)c2cc1OC,104%
18,C=CCn1nc(-c2ccccc2)c2c(C)onc2c1=O,100%
19,Cc1cc(=O)n2[nH]c(-c3sccc3-n3c(C)ccc3C)cc2n1,91%
20,COCCCNC(=S)NNC(=O)C(O)(c1ccccc1)c1ccccc1,109%
21,Cc1cccc(N2CCN(c3ccc(NC(=O)/C=C\C(=O)O)cc3)CC2)c1,97%
22,Cc1ccc(N2C(=O)C(CC(=O)Nc3cccc(F)c3)N(CCc3ccncc3)C2=O)cc1 (stereo unspecified),97%
